Results taken from PubChem BioAssay (NCATS).
Inconclusive results are not listed. Entries that show only a call come without a potency. Values without a mark were called inactive. Active and inactive are the calls of the source. Unless noted, the call rests on the fitted dose curve; in most records, active means well fitted curve in the direction sought with a large enough effect; inconclusive means small, poorly fitted or top-dose-only effect, or another doubt; inactive means no such curve, though single readings can be large; an effect the other way counts as inactive or inconclusive.

Legend:
[1] = P-glycoprotein substrates identified in KB-8-5-11 adenocarcinoma cell line, qHTS therapeutic library screen (AID 1346987); further: nearly all actives have a fitted effect of over 65% in size; further: potency means the concentration at half of the fitted maximal effect
Outline: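 Steps: plate 500 KB-8-5-11 cells/well in DMEM + 10% FCS (colchicine removed); pin compounds in dose-response; incubate 72 h, 37 degree C, 5% CO2; add CellTiter-Glo, 5 min; read luminescence.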

[2] = NS1 protein of Zika virus - qHTS assay to identify small molecule inhibitors in human HEK 293 cells (AID 1347053); further: series mostly up to about 46 µM; nearly all actives have a fitted effect of over 55% in size
Outline: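 Inhibition of NS1 expression was scored in HEK 293 cells given compound 1 h ahead of MR766 virus (MOI = 0.5). Following 24 h at 37 C, two anti-NS1 antibodies generated a TR-FRET signal, scaled between uninfected and infected controls.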

[3] = qHTS for Inhibitors of the Functional Ribonucleoprotein Complex (vRNP) of Lassa (LASV) Arenavirus: LASV Primary Screen - GLuc reporter signal (AID 1347082; calls by dose curve; tested in HEK293 reporter line; further: series mostly up to about 57 µM; nearly all actives have a fitted effect of over 60% in size)
[4] = qHTS for Inhibitors of the Functional Ribonucleoprotein Complex (vRNP) of Lassa (LASV) Arenavirus: Viability assay - alamar blue signal for LASV Primary Screen (AID 1347083; calls by dose curve; tested in HEK293 reporter line; further: series mostly up to about 57 µM; nearly all actives have a fitted effect of over 80% in size)
[5] = qHTS for Inhibitors of the Functional Ribonucleoprotein Complex (vRNP) of Lymphocytic Choriomeningitis Arenaviruses (LCMV): Viability assay - alamar blue signal for LCMV Primary Screen (AID 1347085; calls by dose curve; tested in HEK293 reporter line; further: series mostly up to about 57 µM; nearly all actives have a fitted effect of over 80% in size)
[6] = biological target: Nucleoprotein (Lymphocytic choriomeningitis virus (strain Armstrong)) (UniProt P09992); experiment: qHTS for Inhibitors of the Functional Ribonucleoprotein Complex (vRNP) of Lymphocytic Choriomeningitis Arenaviruses (LCMV): LCMV Primary Screen - GLuc reporter signal (AID 1347086; calls by dose curve; further: series mostly up to about 57 µM; nearly all actives have a fitted effect of over 70% in size)
[7] = qHTS of pediatric cancer cell lines to identify multiple opportunities for drug repurposing: Primary screen for TC32 cells (AID 1347089); further: nearly all actives have a fitted effect of over 60% in size
Outline: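 Luminescent ATP read-out (CellTiter-Glo) of metabolically active TC32 cells after 48 h exposure. Concentration-response curves came from 11-point (MIPE, 0.78 nM–46 µM) or 8-point (NPC, 0.59 nM–46 µM) primary titrations; follow-up used 11 points.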

[8] = qHTS of pediatric cancer cell lines to identify multiple opportunities for drug repurposing: Primary screen for DAOY cells (AID 1347090); further: nearly all actives have a fitted effect of over 55% in size; further: potency means the concentration at half of the fitted maximal effect
Outline: (§1)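 Viability measured as metabolically active cells via CellTiter-Glo luminescence following 48 hours of compound exposure, 11-point dilutions in confirmatory testing. 500-1,000 cells/well plated 5 hours before dosing; controls were DMSO and 2.3 µM bortezomib.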

[9] = qHTS of pediatric cancer cell lines to identify multiple opportunities for drug repurposing: Primary screen for SJ-GBM2 cells (AID 1347091); further: potency means the concentration at half of the fitted maximal effect
Outline: as §1

[10] = qHTS of pediatric cancer cell lines to identify multiple opportunities for drug repurposing: Primary screen for A673 cells (AID 1347092); further: nearly all actives have a fitted effect of over 45% in size; further: potency means the concentration at half of the fitted maximal effect
Outline: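 Cell viability of A673 measured by CellTiter-Glo ATP luminescence after 48 hours compound exposure. Dilution series spanned 0.78 nM to 46 µM (MIPE, 11-point) or 0.59 nM to 46 µM (NPC, 8-point); bortezomib 2.3 uM positive control.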

[11] = qHTS of pediatric cancer cell lines to identify multiple opportunities for drug repurposing: Primary screen for BT-37 cells (AID 1347094); further: potency means the concentration at half of the fitted maximal effect
Outline: (§2)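 Plated cells (500-1,000 per well, growth media) were allowed to settle for 5 hours, treated with compound dilutions for 48 hours, then lysed with CellTiter-Glo for 15 min at room temperature before luminescence reading.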

[12] = qHTS of pediatric cancer cell lines to identify multiple opportunities for drug repurposing: Primary screen for NB-EBc1 cells (AID 1347095); further: potency means the concentration at half of the fitted maximal effect
Outline: as §2

[13] = qHTS of pediatric cancer cell lines to identify multiple opportunities for drug repurposing: Primary screen for SK-N-MC cells (AID 1347093); further: potency means the concentration at half of the fitted maximal effect
Outline: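 Metabolically active cells were quantified by ATP-dependent luminescence (CellTiter-Glo, 15 min at room temperature) following 48 h treatment. Cells had been plated at 500-1,000 per well and settled for 5 h beforehand.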

Chain of Nucleoprotein (Lymphocytic choriomeningitis virus (strain Armstrong)) (P09992 whole entry, looked up): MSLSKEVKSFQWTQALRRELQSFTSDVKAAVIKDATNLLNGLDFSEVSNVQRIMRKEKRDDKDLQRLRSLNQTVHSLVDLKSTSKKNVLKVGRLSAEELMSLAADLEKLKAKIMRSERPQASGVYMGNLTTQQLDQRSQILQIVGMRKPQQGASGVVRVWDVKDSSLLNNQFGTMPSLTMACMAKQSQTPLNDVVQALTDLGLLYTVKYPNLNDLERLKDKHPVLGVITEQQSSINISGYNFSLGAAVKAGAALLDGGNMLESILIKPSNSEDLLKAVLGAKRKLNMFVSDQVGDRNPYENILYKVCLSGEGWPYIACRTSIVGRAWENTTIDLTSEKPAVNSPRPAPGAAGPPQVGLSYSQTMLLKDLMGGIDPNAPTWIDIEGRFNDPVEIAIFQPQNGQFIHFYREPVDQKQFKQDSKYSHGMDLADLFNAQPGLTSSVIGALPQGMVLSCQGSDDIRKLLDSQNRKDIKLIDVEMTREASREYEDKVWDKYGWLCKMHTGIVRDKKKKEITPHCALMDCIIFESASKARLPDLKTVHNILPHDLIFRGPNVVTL

Compound	Potency [1]	outcome [2]	Potency [3]	Potency [4]	Potency [5]	Potency [6]	Potency [7]	Potency [8]	Potency [9]	Potency [10]	Potency [11]	Potency [12]	Potency [13]
CN1C(=O)COc2c(C(=O)NC3CN4CCC3CC4)cc(Cl)cc21 (centres undefined)	inactive	inactive	inactive	inactive	inactive	inactive	inactive	inactive	inactive	inactive	inactive	inactive	–
O=C1CN=C(c2ccccc2)c2cc([N+](=O)[O-])ccc2N1	inactive	inactive	inactive	inactive	inactive	inactive	inactive	inactive	inactive	inactive	inactive	inactive	–
NC(=O)c1cc([N+](=O)[O-])cc([N+](=O)[O-])c1	inactive	inactive	inactive	inactive	inactive	inactive	inactive	inactive	inactive	inactive	inactive	inactive	–
Nc1ccccc1C(=O)O	inactive	inactive	inactive	inactive	inactive	inactive	inactive	inactive	inactive	inactive	inactive	inactive	–
[N-]=[N+]=CC(=O)OC[C@H](N)C(=O)O	inactive	inactive	inactive	inactive	inactive	inactive	inactive	inactive	inactive	inactive	inactive	inactive	–
COc1cc(OC)c(OC)cc1C=O	inactive	inactive	inactive	inactive	inactive	inactive	inactive	inactive	inactive	inactive	inactive	inactive	–
CCN[C@@H](C)Cc1cccc(C(F)(F)F)c1	inactive	inactive	inactive	inactive	inactive	inactive	inactive	inactive	inactive	inactive	inactive	inactive	–
CCCCCCC(=O)CCCCCC/C=C/C[C@@H](O)[C@H](O)[C@@](N)(CO)C(=O)O	inactive	inactive	inactive	inactive	inactive	inactive	inactive	inactive	inactive	inactive	inactive	inactive	inactive
CCC(C)(C)c1ccc(O)cc1	inactive	inactive	inactive	inactive	inactive	inactive	inactive	inactive	inactive	inactive	inactive	inactive	inactive
C[C@H]1[C@@H]2Cc3ccc(O)cc3[C@@]1(C)CCN2C	inactive	inactive	inactive	inactive	inactive	inactive	inactive	inactive	inactive	inactive	inactive	inactive	–
c1ccc(CN2CCNCC2)cc1	inactive	inactive	inactive	inactive	inactive	inactive	inactive	inactive	inactive	inactive	inactive	inactive	–
CC(C)=CC1C(C(=O)OCN2C(=O)C3=C(CCCC3)C2=O)C1(C)C (centres undefined)	inactive	inactive	inactive	inactive	inactive	inactive	inactive	inactive	21.1 µM (active)	inactive	inactive	–	–
C#C[C@]1(O)CC[C@H]2[C@@H]3CCC4=CC(=O)CC[C@]4(C)[C@H]3CC[C@@]21C	inactive	inactive	inactive	inactive	inactive	inactive	inactive	inactive	inactive	inactive	inactive	inactive	inactive
NC1=NC(=O)C(c2ccccc2)O1 (centres undefined)	inactive	inactive	inactive	inactive	inactive	inactive	inactive	inactive	inactive	inactive	inactive	inactive	–
Nc1ccccc1	inactive	inactive	inactive	inactive	inactive	inactive	inactive	inactive	inactive	inactive	inactive	inactive	–
CC(C)(C)NCC(O)c1cc(Cl)c(N)c(C(F)(F)F)c1 (centres undefined)	inactive	inactive	inactive	inactive	inactive	inactive	inactive	inactive	inactive	inactive	inactive	inactive	inactive
CC(=O)NC1CCSC1=O (centres undefined)	inactive	inactive	inactive	inactive	inactive	inactive	inactive	inactive	inactive	inactive	inactive	inactive	inactive
CNCC(=O)c1ccc(O)c(O)c1	inactive	inactive	inactive	inactive	inactive	inactive	inactive	inactive	inactive	inactive	inactive	inactive	–
COP(=S)(OC)Oc1ccc(SC)c(C)c1	inactive	inactive	inactive	inactive	inactive	inactive	inactive	inactive	inactive	inactive	inactive	inactive	–
CCN[C@@H](C)Cc1ccccc1	inactive	inactive	inactive	inactive	inactive	inactive	inactive	inactive	inactive	inactive	inactive	inactive	inactive
CCC1(c2ccccc2)C(=O)N(COC)C(=O)N(COC)C1=O	inactive	inactive	inactive	inactive	inactive	inactive	inactive	inactive	inactive	inactive	inactive	inactive	inactive

Compound	Potency [1]	outcome [2]	Potency [3]	Potency [4]	Potency [5]	Potency [6]	Potency [7]	Potency [8]	Potency [9]	Potency [10]	Potency [11]	Potency [12]	Potency [13]
CC(C)NC(C)C	inactive	inactive	inactive	inactive	inactive	inactive	inactive	inactive	inactive	inactive	inactive	inactive	–
O=C1OC(c2ccc(O)c(S(=O)(=O)O)c2)(c2ccc(O)c(S(=O)(=O)O)c2)c2c(Br)c(Br)c(Br)c(Br)c21	inactive	inactive	inactive	inactive	inactive	inactive	inactive	inactive	inactive	inactive	inactive	inactive	inactive
COc1cc(CC(C)N)cc(OC)c1OC (centres undefined)	inactive	inactive	inactive	inactive	inactive	inactive	inactive	inactive	inactive	inactive	inactive	inactive	inactive
O=[N+]([O-])O[C@H]1CO[C@H]2[C@@H]1OC[C@H]2O[N+](=O)[O-]	inactive	inactive	inactive	inactive	inactive	inactive	inactive	inactive	inactive	inactive	inactive	inactive	–
C[N+]1(CCF)[C@@H]2CC[C@H]1CC(OC(=O)C(O)(c1ccccc1)c1ccccc1)C2 (some centres undefined)	inactive	inactive	inactive	inactive	inactive	inactive	inactive	inactive	inactive	inactive	inactive	inactive	–
COc1cc(CCN)cc(OC)c1OC	inactive	inactive	inactive	inactive	inactive	inactive	inactive	inactive	inactive	inactive	inactive	inactive	–
c1ccc2c(c1)sc1ccccc12	inactive	inactive	inactive	inactive	inactive	inactive	inactive	inactive	inactive	inactive	inactive	inactive	–
CC(=O)OCC1=C(C(=O)O)N2C(=O)[C@@H](N)[C@H]2SC1	inactive	inactive	inactive	inactive	inactive	inactive	inactive	inactive	inactive	inactive	inactive	inactive	–
CCOC(=O)CC(SP(=S)(OC)OC)C(=O)OCC (centres undefined)	inactive	inactive	inactive	inactive	inactive	inactive	inactive	inactive	inactive	inactive	inactive	inactive	inactive
NC(=O)CS(=O)C(c1ccccc1)c1ccccc1 (centres undefined)	inactive	inactive	inactive	inactive	inactive	inactive	inactive	inactive	inactive	inactive	inactive	inactive	inactive
C[C@]12CC[C@@H]3c4ccc(OC(=O)N(CCCl)CCCl)cc4CC[C@H]3[C@@H]1CC[C@@H]2OP(=O)(O)O	inactive	inactive	inactive	inactive	inactive	inactive	inactive	inactive	16.6 µM (active)	inactive	inactive	–	–
COc1c2c(cc3c1OCO3)CCN(C)C2	inactive	inactive	inactive	inactive	inactive	inactive	inactive	inactive	inactive	inactive	inactive	inactive	inactive
Oc1ccc(Cl)cc1	inactive	inactive	inactive	inactive	inactive	inactive	inactive	inactive	inactive	inactive	inactive	inactive	–
CNC(C)(C)Cc1ccccc1	inactive	inactive	inactive	inactive	inactive	inactive	inactive	inactive	inactive	inactive	inactive	inactive	inactive
Nc1nc(N)nc(NC2CC2)n1	inactive	inactive	inactive	inactive	inactive	inactive	inactive	inactive	inactive	inactive	inactive	inactive	inactive
C#CC(O)(C=CCl)CC (centres undefined)	–	inactive	inactive	inactive	inactive	inactive	inactive	inactive	inactive	inactive	inactive	inactive	inactive
Nc1ccn(C[C@@H](CO)OCP(=O)(O)O)c(=O)n1	inactive	–	inactive	inactive	inactive	inactive	–	–	–	–	–	–	–
CC[N+]1(CC)CCC(OC(=O)C(O)(c2ccccc2)c2ccccc2)C1 (centres undefined)	–	inactive	inactive	inactive	inactive	inactive	inactive	inactive	inactive	inactive	inactive	inactive	–
CCOP(=S)(OCC)Oc1ccc2c(C)c(Cl)c(=O)oc2c1	–	inactive	inactive	inactive	inactive	inactive	inactive	inactive	inactive	0.001 µM (active)	inactive	–	inactive
C[C@](O)(CS(=O)(=O)c1ccc(F)cc1)C(=O)Nc1ccc(C#N)c(C(F)(F)F)c1	14.6 µM (active)	inactive	–	–	inactive	inactive	inactive	0.743 µM (active)	3.72 µM (active)	2.96 µM (active)	19.3 µM (active)	4.69 µM (active)	0.469 µM (active)
